Six1-Eya2 blk – blocks human Six1 binding to Eya2. Q15475+O00167. 360,000 compounds, 0.56% hits. AlphaScreen GST-Six1/His-Eya2 binding, biochemical; hits give low values. activity change, % (no concentration beside the values); in the data active = activity change below about -65%; inconclusive = mostly about -30% to -63%; note: % is set by controls: 0 for no effect and ±100 for the full control effect
Target sequence (O00167 whole entry, looked up): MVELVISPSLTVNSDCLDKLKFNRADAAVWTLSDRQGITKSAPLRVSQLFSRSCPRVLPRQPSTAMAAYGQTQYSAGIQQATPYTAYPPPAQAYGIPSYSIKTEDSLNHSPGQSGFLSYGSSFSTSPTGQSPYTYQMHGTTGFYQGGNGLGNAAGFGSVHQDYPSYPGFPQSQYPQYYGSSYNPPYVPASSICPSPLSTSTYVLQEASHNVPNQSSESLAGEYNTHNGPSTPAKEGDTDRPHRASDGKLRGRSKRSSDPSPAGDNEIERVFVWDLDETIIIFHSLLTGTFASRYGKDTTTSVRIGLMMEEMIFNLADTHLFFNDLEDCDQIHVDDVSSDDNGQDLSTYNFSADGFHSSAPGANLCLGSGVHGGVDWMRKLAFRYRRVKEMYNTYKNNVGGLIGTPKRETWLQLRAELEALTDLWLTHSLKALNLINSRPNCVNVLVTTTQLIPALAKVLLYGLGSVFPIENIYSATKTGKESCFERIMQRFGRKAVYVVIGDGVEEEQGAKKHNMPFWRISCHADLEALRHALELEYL
Target sequence (Q15475 whole entry, looked up): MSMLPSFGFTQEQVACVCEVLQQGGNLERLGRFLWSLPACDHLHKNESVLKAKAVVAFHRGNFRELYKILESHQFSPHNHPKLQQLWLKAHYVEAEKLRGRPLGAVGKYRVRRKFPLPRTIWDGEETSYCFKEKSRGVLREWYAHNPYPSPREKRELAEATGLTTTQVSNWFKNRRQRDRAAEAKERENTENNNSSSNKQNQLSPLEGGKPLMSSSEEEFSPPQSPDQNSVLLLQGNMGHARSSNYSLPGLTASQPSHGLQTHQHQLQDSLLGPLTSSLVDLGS
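Compounds are tested against tagged Six1 and Eya2 proteins bridged by glutathione donor and nickel acceptor beads; after a one-hour incubation at 37 °C without light, AlphaScreen emission is recorded.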
HP1b chromo inh – HP1-beta chromodomain-methylated histone interaction inhibition. P83916. AlphaScreen HP1-beta / biotin-H3K9me3 peptide binding. Potency, µM (doses to about 114 µM), without a hit: at the top dose activity change, negative = inhibition, hits mostly inhibitors. 390,000 compounds, 0.56% hits. AID 540317; note: potency is the fitted concentration of half-maximal effect; nearly all actives have a fitted effect of over 70% in size
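AlphaScreen: HP1-beta (50 nM) preformed 30 min with biotin-H3(1-18)K9me3 peptide (50 nM) in PBS pH 7.4, 0.01% Tween-20. Compound added for 30 min at RT, then streptavidin donor/nickel chelate acceptor beads (10 ug/mL) for 30 min.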
CtBP-E1A blk – CtBP/E1A binding inhibition; AlphaScreen GST-E1A/His-CtBP binding, 1536-well; hits give low values; activity change, % (concentration not given with the values); 340,000 compounds, 0.49% hits; AID 651724; in the data active = activity change below about -65%; inconclusive = mostly about -30% to -63%; note: % is set by controls: 0 for no effect and ±100 for the full control effect
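Homogeneous bead-based format: GST-tagged E1A captured on glutathione donor beads, His-tagged CtBP on nickel acceptor beads; compounds precede bead addition by 2 h at 37 °C.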
JMJD2A Tudor – inhibitors of human JMJD2A Tudor domain. O75164. AlphaScreen JMJD2A-Tudor / H3K4me3 peptide binding. Potency, µM (titrated, usually from 114 µM), without a hit: top-dose activity change, negative = inhibition, hits mostly inhibitors. 390,000 compounds, 4.4% hits; note: potency is the fitted concentration of half-maximal effect; % is set by controls: 0 for no effect and ±100 for the full control effect; nearly all actives have a fitted effect of over 50% in size
G9a inh – blocks human histone lysine methyltransferase G9a; Q96KQ7; G9a H3K9 monomethylation, AlphaScreen, 2 h; Potency, µM (doses to about 102 µM), inactives show at the top dose activity, negative = inhibition, actives largely listed as inhibitors; 350,000 compounds, 8.8% hits; AID 504332; note: potency is the fitted concentration of half-maximal effect; % is set by controls: 0 for no effect and ±100 for the full control effect; nearly all actives have a fitted effect of over 75% in size
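Compounds were preincubated with 20 nM G9a for 15 min, after which biotinylated H3K9 peptide (500 nM) and SAM (20 uM) started a 2 h room-temperature reaction. Monomethylated product was quantified by antibody-based AlphaScreen chemiluminescence.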
BAZ2B inh – inhibitors of human BAZ2B bromodomain; AID 504333; Q9UIF8; AlphaScreen BAZ2B-H3K14Ac peptide displacement; Potency, µM (highest dose often 114 µM), without a hit: top-dose activity change, negative = inhibition, actives largely listed as inhibitors; 360,000 compounds, 4.4% hits; note: potency is the fitted concentration of half-maximal effect; % is set by controls: 0 for no effect and ±100 for the full control effect; nearly all actives have a fitted effect of over 60% in size
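AlphaScreen displacement: compounds (up to 110uM) incubated 30 min at room temperature with a preformed 50 nM BAZ2B/50 nM biotinylated H3K14Ac peptide complex in PBS pH 7.4 with Tween-20. Donor and acceptor beads at 10 ug/mL final added, 20 min light-protected before reading.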
* = called active by the depositor; ? = inconclusive; . = no result shown; [ ] = remark or other dose. Sampled rows, rich in hits. Any-hit rate of the full collection: about 10%. Unless noted, calls come from the whole dose curve; as a rule, active = well fitted inhibition curve with a large enough effect; inconclusive = small, poorly fitted or top-dose-only effect; inactive = no such curve, though single readings can be large or run the other way.

SMILES	Six1-Eya2 blk	HP1b chromo inh	CtBP-E1A blk	JMJD2A Tudor	G9a inh	BAZ2B inh
CC(=O)N1CCN(C(=O)c2ccc(OC3CCN(Cc4ccccn4)CC3)cc2)CC1	-1	22%[57 µM]	-1	-4%	71µM*	-29%
COc1ccccc1Nc1nc(-c2ccc3c(c2)NC(=O)CO3)cs1	-22	33%	-6	-21%	?	-30%
O=C(O)c1ccc(COc2ccc(/C=N/NC(=O)c3cccs3)cc2)cc1	-15	3%	-20	-24%	10µM*	-29%
COc1ccc2c(c1[N+](=O)[O-])CCC/C2=N/OC(=O)c1ccccc1SC	-21	16%	0	-25%	45µM*	?
Cc1cc(CN(C)C(=O)c2ccc(OC3CCN(Cc4ccccn4)CC3)cc2)on1	-3	37%	2	-15%	50µM*	-26%
Cc1cc(C)c(C#N)c(Sc2ccccc2N)n1	?	42%	?	-14%	7.9µM*	-23%
N[C@H](C(=O)O)[C@H]1C[C@H]1C(=O)O	.	.	.	.	44%[59 µM]	.
N#Cc1cccc(NC(=O)CSc2sc3c(O)cc(=O)[nH]c3c2C#N)c1	-23	-20%	0	?	?	?
CN(C)S(=O)(=O)c1ccc(C(=O)Nc2nnc(-c3cccs3)o2)cc1	-14	66%	.	79µM*	11%	?
COc1ccc(S(=O)(=O)N2CCC(c3nnnn3-c3ccccc3)CC2)cc1OC	.	23%	.	-17%	-10%[59 µM]	-27%
CCN(CC)c1ccc(/C=N/NC(=O)c2cnccn2)cc1	-7	34%	-22	-15%	56µM*	.
O=C(CCl)Nc1c2c(nn1-c1ccccc1)CSC2	-8	-18%[57 µM]	2	45µM*	6%[59 µM]	-13%
COc1ccc(CC(=O)N/N=C\c2cc(Br)c(O)c(Br)c2)cc1	-10	17%	4	-15%	?	-25%
CC(=O)Nc1ccc(S(=O)(=O)N(C)c2ccc(OCCOc3ccccc3F)cc2)cc1	-14	3%	-3	-25%	.	.
O=C(N/N=C/C=C\c1ccccc1[N+](=O)[O-])c1cc(-c2ccccc2)nc2ccccc12	-6	17%	7	-33%	0%[59 µM]	-31%
COc1cccc(Cn2c(=O)c(-c3ccccc3)nc3cnc(N4CCNCC4)nc32)c1	.	.	.	.	2%[0.501 µM]	.
CCN(CC)c1ccc(NC(=O)c2cccc(F)c2)c(C)c1	-16	-17%	-13	?	28µM*	-10%[57.1 µM]
CN(Cc1ccccc1)c1oc(-c2ccco2)nc1C#N	-23	?	-25	?	?	45µM*
COc1ccc(NS(=O)(=O)c2cc([N+](=O)[O-])ccc2N/N=C/c2c(C)[nH]c3ccccc23)cc1	-1	-20%	-5	-26%	.	.
CNCCOc1ccccc1-c1ccccc1	8	-58%	-1	3.5µM*	?	?
O=C(NCC1CCCO1)c1onc(CSc2ccccc2F)c1C(=O)O (stereo not drawn)	1	5%	0	-17%	31%[0.501 µM]	79µM*
C/C(=N\Nc1ccc(C(F)(F)F)cc1[N+](=O)[O-])C(C)C	4	40µM*	-4	?	11µM*	10µM*
CCOC(=O)C(C(C)=O)c1c(Br)c(O)c(O)c2c(C(=O)c3ccc(C)cc3)coc12 (stereo not drawn)	?	?	?	?	?	40µM*
O=c1cc(O)n(C2CCCCCC2)c(=O)[nH]1	24	61%	0	1%	?	-1%
CCOC(=O)c1sc(NC(=O)c2ccc(S(=O)(=O)N3CCOCC3)cc2)nc1-c1ccccc1	1	32%	.	-25%	45µM*	10%
SMILES	Six1-Eya2 blk	HP1b chromo inh	CtBP-E1A blk	JMJD2A Tudor	G9a inh	BAZ2B inh
CC(CNC(=O)CCS(=O)(=O)c1cc2c(cc1Cl)NC(=O)CO2)c1ccccc1 (stereo not drawn)	4	63%	11	-19%	-4%	-24%
C[n+]1ccccc1/C=C/c1ccc(F)c(F)c1	-16	17%	-18	-1%	17%[0.501 µM]	?
O=C(Nc1ccc(N2CCCC2)cc1)c1cc(Br)ccc1Cl	-17	5%	-11	?	8.9µM*	-34%
O=C(CN1CCCc2ccccc21)NCc1ccc2c(c1)OCO2	-9	6%	-17	-25%	-6%[59 µM]	?
Cc1ccc(C2c3cccn3CCN2S(=O)(=O)c2ccc([N+](=O)[O-])cc2)cc1 (stereo not drawn)	.	?	.	?	14µM*	7.1µM*
O=C(N=C1c2ccccc2CN1c1ccc(F)c(F)c1)c1cccnc1	20	37%	17	-14%	-30%	-10%
COc1ccc(CNc2ccccc2SC)cc1OC	-10	16%	-7	79µM*	10µM*	?
Cc1ccccc1-c1nc(Nc2ccncc2)c2ccccc2n1	.	.	.	.	-2%[0.501 µM]	.
O=C(/C=C/c1ccc(O)c(O)c1)O[C@H](Cc1ccc(O)c(O)c1)C(=O)O	.	.	.	.	?	3.5µM*
